Of roughly 7,900 targets only a part is listed; those with a hit were picked by preference. About 0.6% of all pairs of compound and target were hits. A number with no mark means an inactive call.
Assays:
Assay in all cases: log2 fold change, soluble protein after heating vs DMSO (PISA); higher = thermal stabilisation; K562 cells, 10 uM, 30 min; active = over 0.2 and 3.5 SD of the protein, either way, in both replicates (recomputed)
saracatinib = compound: CN1CCN(CCOc2cc(OC3CCOCC3)c3c(Nc4c(Cl)ccc5c4OCO5)ncnc3c2)CC1 [saracatinib]
How it was run: (§1)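 Thermal stability values are relative to control samples and come from duplicates. They are expressed as log2 fold changes. For measurement, K562 cells (2×10^6 cells/mL) received 10 μM compound for 30 min, and aliquots were heated for 3 min over 48°C-58°C, pooled, and extracted at 4°C in PBS with 0.5% NP-40. Soluble protein, the supernatant after 21,000xg for 90 min, was quantified by TMTpro 16plex LC-MS/MS with equalised channel sums.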

sotrastaurin = compound: CN1CCN(c2nc(C3=C(c4c[nH]c5ccccc45)C(=O)NC3=O)c3ccccc3n2)CC1 [sotrastaurin]
How it was run: as §1

alvocidib = compound: CN1CC[C@H](c2c(O)cc(O)c3c(=O)cc(-c4ccccc4Cl)oc23)[C@H](O)C1 [alvocidib]
How it was run: as §1

Tubastatin A = compound: CN1CCc2c(c3ccccc3n2Cc2ccc(C(=O)NO)cc2)C1 [Tubastatin A]
How it was run: as §1

[1] = compound: CNC(=O)C1=CC=CC=C1NC2=NC(=NC=C2Cl)NC3=C(C=C(C=C3)N4CCOCC4)OC
How it was run: as §1

defactinib = compound: CNC(=O)c1ccc(Nc2ncc(C(F)(F)F)c(NCc3nccnc3N(C)S(C)(=O)=O)n2)cc1 [defactinib]
How it was run: as §1

rucaparib = compound: CNCc1ccc(-c2[nH]c3cc(F)cc4c3c2CCNC4=O)cc1 [rucaparib]
How it was run: as §1

[2] = compound: CNc1nc(-c2ccc3c(N)n[nH]c3c2)cc(N2C[C@@H](C(=O)NC3CCCCC3)CC[C@H]2C)n1
How it was run: as §1

encorafenib = compound: COC(=O)N[C@@H](C)CNc1nccc(-c2cn(C(C)C)nc2-c2cc(Cl)cc(NS(C)(=O)=O)c2F)n1 [encorafenib]
How it was run: as §1

[3] = compound: COC(=O)[C@H](CCSC)NC(=O)C1=C(C=C(C=C1)NC[C@H](CS)N)C2=CC=CC=C2
How it was run: as §1

Chain of UniProt Q92696 (Q92696 whole entry, looked up): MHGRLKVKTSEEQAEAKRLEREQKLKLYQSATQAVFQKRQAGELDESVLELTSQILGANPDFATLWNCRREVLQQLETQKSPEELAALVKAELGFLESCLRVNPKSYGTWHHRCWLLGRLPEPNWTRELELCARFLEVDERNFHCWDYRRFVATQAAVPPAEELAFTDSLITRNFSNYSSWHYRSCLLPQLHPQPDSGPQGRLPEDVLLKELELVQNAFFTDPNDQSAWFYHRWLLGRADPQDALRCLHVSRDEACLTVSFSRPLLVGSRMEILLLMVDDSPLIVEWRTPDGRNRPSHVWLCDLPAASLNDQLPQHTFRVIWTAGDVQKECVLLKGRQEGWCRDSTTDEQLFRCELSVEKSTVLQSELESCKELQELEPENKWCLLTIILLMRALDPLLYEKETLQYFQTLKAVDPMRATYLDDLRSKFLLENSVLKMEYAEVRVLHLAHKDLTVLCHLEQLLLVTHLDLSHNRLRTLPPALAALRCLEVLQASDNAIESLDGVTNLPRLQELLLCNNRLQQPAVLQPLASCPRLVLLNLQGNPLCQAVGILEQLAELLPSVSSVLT
Chain of UniProt Q86VR2 (Q86VR2 whole entry, looked up): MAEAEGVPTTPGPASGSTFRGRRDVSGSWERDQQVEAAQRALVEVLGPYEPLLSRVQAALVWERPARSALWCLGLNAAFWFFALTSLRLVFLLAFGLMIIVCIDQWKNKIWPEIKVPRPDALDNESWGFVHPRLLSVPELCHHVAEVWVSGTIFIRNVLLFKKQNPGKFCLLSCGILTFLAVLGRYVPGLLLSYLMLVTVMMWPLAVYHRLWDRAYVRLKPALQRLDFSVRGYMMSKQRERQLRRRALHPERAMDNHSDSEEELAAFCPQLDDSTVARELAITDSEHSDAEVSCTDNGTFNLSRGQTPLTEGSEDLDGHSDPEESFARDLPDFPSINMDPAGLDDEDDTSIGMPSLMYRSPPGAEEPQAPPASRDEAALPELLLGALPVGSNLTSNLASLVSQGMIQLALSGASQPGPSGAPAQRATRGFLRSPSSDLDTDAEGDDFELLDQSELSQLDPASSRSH
Chain of UniProt Q13464 (Q13464 whole entry, looked up): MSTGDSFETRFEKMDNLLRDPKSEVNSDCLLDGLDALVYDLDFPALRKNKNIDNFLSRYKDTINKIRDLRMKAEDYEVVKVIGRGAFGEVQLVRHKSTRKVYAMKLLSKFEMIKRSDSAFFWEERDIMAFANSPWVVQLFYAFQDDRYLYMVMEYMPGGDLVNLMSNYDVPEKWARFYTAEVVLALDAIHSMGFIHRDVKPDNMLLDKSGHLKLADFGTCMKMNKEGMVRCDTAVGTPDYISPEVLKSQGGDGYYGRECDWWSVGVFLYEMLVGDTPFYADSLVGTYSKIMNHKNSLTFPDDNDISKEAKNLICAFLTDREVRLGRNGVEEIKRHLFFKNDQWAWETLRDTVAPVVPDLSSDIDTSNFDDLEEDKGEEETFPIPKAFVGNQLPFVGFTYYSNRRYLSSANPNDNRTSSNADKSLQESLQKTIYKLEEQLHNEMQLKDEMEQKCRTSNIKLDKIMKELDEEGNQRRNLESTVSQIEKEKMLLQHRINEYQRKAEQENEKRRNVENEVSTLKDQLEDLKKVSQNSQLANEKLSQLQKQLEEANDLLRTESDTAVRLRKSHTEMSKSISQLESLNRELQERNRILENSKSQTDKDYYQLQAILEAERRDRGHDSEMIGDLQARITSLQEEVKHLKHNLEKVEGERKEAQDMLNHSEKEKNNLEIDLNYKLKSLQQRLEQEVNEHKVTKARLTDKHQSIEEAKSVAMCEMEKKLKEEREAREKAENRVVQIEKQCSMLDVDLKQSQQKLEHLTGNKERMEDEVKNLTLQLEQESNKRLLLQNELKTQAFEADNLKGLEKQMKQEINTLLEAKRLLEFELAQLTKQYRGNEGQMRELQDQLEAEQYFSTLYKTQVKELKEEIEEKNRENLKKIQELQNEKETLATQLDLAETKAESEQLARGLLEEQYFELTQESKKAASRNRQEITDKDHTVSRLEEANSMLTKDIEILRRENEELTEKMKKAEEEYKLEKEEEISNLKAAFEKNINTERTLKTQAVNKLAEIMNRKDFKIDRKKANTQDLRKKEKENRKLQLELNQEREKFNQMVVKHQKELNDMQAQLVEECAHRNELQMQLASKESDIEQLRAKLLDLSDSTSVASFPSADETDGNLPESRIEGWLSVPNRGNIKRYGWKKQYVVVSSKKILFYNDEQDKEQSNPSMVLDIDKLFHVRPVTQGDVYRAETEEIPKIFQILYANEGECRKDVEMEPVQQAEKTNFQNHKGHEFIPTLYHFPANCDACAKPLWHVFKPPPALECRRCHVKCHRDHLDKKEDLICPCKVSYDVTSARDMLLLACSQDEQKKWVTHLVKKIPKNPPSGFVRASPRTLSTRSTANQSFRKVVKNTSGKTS
Chain of UniProt Q96IZ7 (Q96IZ7 whole entry, looked up): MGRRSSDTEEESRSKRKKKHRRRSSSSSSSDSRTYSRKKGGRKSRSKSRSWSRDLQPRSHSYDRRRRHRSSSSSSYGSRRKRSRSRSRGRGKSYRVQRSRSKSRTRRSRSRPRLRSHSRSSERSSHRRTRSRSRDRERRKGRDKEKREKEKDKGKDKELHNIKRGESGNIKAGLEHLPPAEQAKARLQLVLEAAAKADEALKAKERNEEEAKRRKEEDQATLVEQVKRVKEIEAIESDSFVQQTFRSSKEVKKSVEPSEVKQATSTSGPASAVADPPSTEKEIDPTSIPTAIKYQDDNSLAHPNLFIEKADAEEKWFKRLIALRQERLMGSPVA
Chain of UniProt Q8NEM2 (Q8NEM2 whole entry, looked up): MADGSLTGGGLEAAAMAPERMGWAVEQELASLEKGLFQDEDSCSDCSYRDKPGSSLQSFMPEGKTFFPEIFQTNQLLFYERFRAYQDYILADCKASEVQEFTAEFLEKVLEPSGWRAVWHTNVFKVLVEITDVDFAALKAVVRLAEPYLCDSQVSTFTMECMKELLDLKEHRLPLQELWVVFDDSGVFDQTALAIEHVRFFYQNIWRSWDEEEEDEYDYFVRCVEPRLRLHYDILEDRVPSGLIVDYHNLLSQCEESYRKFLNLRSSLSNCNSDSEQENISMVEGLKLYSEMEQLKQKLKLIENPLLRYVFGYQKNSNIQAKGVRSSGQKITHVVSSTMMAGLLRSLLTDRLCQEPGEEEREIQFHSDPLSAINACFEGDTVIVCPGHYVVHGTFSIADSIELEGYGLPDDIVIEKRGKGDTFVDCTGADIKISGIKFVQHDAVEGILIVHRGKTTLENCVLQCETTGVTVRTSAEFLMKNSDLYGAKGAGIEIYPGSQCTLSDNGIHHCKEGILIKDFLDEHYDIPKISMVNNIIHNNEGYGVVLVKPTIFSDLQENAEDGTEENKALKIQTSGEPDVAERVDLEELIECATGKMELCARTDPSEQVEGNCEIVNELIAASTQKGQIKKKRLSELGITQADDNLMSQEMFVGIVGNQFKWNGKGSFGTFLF
Chain of UniProt Q5JTH9 (Q5JTH9 whole entry, looked up): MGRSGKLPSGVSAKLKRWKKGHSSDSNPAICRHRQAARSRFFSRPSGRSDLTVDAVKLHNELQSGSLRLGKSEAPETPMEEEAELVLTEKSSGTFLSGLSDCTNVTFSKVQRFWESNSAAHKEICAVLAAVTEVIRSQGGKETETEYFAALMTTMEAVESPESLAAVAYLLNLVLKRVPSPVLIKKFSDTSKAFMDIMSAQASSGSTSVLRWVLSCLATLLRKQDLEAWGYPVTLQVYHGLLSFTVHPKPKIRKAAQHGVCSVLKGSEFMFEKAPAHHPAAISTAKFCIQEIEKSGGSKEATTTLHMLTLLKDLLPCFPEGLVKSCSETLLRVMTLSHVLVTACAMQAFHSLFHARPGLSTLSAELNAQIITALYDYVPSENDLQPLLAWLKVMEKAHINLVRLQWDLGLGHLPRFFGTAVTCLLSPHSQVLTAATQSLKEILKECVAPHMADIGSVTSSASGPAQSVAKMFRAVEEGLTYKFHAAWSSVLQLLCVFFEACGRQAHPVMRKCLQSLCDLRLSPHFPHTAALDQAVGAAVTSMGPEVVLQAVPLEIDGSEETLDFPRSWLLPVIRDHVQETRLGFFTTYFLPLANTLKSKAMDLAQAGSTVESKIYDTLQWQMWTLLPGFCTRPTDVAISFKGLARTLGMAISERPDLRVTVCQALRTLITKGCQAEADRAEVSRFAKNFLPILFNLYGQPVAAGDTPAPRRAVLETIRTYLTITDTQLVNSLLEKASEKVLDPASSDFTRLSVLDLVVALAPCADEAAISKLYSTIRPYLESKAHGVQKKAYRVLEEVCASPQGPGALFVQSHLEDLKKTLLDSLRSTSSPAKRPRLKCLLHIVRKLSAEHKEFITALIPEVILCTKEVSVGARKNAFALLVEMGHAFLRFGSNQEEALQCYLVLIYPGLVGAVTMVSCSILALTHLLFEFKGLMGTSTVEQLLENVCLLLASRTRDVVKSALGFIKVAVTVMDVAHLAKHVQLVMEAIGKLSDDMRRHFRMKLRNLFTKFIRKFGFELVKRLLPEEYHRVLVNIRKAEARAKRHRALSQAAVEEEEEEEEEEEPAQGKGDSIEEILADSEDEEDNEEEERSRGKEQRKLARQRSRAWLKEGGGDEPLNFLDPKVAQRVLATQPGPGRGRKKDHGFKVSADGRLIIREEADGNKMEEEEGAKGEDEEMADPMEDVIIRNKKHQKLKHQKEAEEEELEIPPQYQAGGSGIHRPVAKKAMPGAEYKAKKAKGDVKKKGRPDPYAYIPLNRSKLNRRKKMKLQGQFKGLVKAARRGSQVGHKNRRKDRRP
Chain of UniProt Q5VZM2 (Q5VZM2 whole entry, looked up): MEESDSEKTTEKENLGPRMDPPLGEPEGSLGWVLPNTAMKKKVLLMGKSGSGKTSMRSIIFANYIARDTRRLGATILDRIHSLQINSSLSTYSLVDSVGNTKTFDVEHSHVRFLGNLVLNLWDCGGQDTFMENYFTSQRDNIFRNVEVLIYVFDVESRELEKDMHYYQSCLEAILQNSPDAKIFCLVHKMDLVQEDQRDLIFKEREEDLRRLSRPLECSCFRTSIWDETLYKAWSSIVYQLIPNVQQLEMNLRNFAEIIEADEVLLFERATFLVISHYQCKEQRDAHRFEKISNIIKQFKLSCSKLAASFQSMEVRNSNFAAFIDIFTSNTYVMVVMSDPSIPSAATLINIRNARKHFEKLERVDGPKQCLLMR

Target | log2 fold change (saracatinib) | log2 fold change (sotrastaurin) | log2 fold change (alvocidib) | log2 fold change (Tubastatin A) | log2 fold change [1] | log2 fold change (defactinib) | log2 fold change (rucaparib) | log2 fold change [2] | log2 fold change (encorafenib) | log2 fold change [3]
RRP12 (UniProt Q5JTH9) | -0.024 | -0.118 | 0.233 | 0.125 | -0.057 | -0.006 | 0.183 | -0.005 | 0.138 | 0.076
RBM4 (UniProt Q9BWF3) | 0.024 | -0.1 | -0.037 | 0.017 | -0.052 | -0.055 | 0.157 | -0.036 | 0.063 | 0.025
RRAS2 isoform 4 (UniProt P62070) | 0.069 | 0.075 | 0.024 | 0.014 | -0.001 | -0.016 | 0 | 0.05 | -0.011 | 0.004
SCAMP2 (UniProt H3BUB6) | -0.149 | 0.171 | 0.253 | -0.056 | -0.043 | 0.088 | 0.072 | -0.155 | -0.311 | 0.096
SLC12A5 (UniProt Q9H2X9) | -0.152 | 0.053 | -0.067 | -0.072 | -0.007 | 0.08 | -0.138 | 0.148 | 0.044 | 0.075
RAP2C (UniProt Q9Y3L5) | 0.04 | 0.026 | -0.009 | -0.014 | -0.058 | -0.044 | -0.003 | -0.054 | -0.041 | 0.01
RPL31 (UniProt P62899) | -0.068 | -0.003 | 0.294 | 0.147 | 0.096 | 0.282 | 0.238 | 0.121 | 0.088 | -0.052
RSRC1 (UniProt Q96IZ7) | 0.04 | 0.042 | -0.027 | 0.018 | -0.215 (active) | -0.018 | -0.04 | -0.004 | 0.023 | 0.052
SEC24A (UniProt O95486) | 0.002 | -0.055 | -0.071 | 0.03 | 0.032 | -0.013 | 0.002 | -0.033 | 0.091 | -0.009
RBM12 (UniProt Q9NTZ6) | -0.04 | -0.12 | -0.191 | 0.074 | 0.008 | -0.27 | -0.109 | -0.02 | 0.061 | -0.052
RRAGC (UniProt Q9HB90) | 0.023 | 0.006 | -0.013 | -0.025 | -0.014 | -0.005 | -0.058 | -0.063 | 0.036 | -0.005
SGPL1 (UniProt O95470) | -0.014 | 0.03 | 0.04 | -0.031 | 0.064 | 0.012 | 0.1 | 0.015 | 0.08 | -0.157
SERPINA7 (UniProt P05543) | 0.339 | 0.395 | 0.018 | -0.169 | 0.147 | 0.056 | -0.145 | 0.061 | -0.085 | 0.078
RNASEH2A (UniProt O75792) | -0.071 | 0.029 | -0.107 | 0.033 | 0.029 | 0.117 | 0.018 | 0.033 | -0.003 | 0.096
RCN3 (UniProt Q96D15) | 0.033 | 0.107 | -0.133 | 0.153 | -0.076 | 0.096 | 0.038 | -0.309 | 0.054 | 0.087
RPA1 (UniProt P27694) | -0.007 | -0.016 | -0.031 | 0.039 | 0.012 | -0.076 | 0.027 | -0.01 | 0.076 | -0.021
RCC1 isoform 2 (UniProt P18754) | -0.076 | -0.049 | -0.234 | 0.164 | -0.083 | -0.224 | -0.008 | 0.146 | 0.045 | -0.07
SHCBP1 (UniProt Q8NEM2) | -0.044 | 0.017 | -0.07 | 0.174 | -0.061 | -0.194 | -0.104 | -0.081 | 0.149 | -0.018
SEH1L isoform 1 (UniProt Q96EE3) | 0.009 | -0.022 | 0.018 | -0.015 | -0.029 | -0.012 | -0.016 | -0.053 | 0.025 | -0.007
RPS5 (UniProt P46782) | -0.038 | 0.018 | 0.167 | 0.084 | 0.065 | 0.121 | 0.096 | 0.103 | 0.054 | -0.026
SESN2 (UniProt P58004) | -0.009 | -0.222 | -0.147 | 0.131 | 0.039 | -0.229 | 0.044 | 0.09 | 0.041 | -0.121
RRAGB (UniProt Q5VZM2) | 0.076 | 0.028 | -0.029 | -0.03 | -0.01 | -0.075 | -0.009 | -0.009 | 0.06 | 0.084
RCOR1 (UniProt Q9UKL0) | -0.011 | -0.047 | -0.066 | 0.028 | -0.017 | -0.119 | -0.005 | 0.073 | 0 | -0.002
SCAMP2 (UniProt O15127) | 0.084 | 0.096 | -0.155 | 0.019 | 0.027 | -0.086 | -0.321 | 0.028 | 0.349 | 0.101
RGS10 (UniProt O43665) | 0.033 | -0.023 | -0.042 | 0.049 | 0.014 | -0.11 | 0.038 | 0 | -0.001 | -0.002
SIK3 (UniProt H0Y4E8) | 0.027 | 0.157 | -0.007 | 0.064 | -0.009 | -0.072 | 0.023 | -0.114 | 0.056 | 0.01
ROCK1 (UniProt Q13464) | -0.006 | -0.056 | -0.052 | -0.009 | -0.016 | -0.023 | 0.021 | 0.122 | 0.031 | -0.015
RABGGTA (UniProt Q92696) | 0.013 | 0.102 | -0.079 | -0.044 | -0.034 | -0.034 | -0.015 | 0.001 | 0.004 | -0.024
SLBP (UniProt Q14493) | -0.083 | -0.077 | -0.091 | 0.117 | 0.113 | -0.128 | -0.158 | 0.02 | 0.113 | 0
RETREG3 (UniProt Q86VR2) | 0.164 | 0.035 | -0.023 | 0.022 | 0.011 | -0.015 | 0.004 | -0.011 | -0.018 | 0.032

Source: the supplement of paper PMC10849652
